SSB-PriA inh: K. pneumoniae PriA-SSBct interaction inhibition. AlphaScreen SSBct-PriA binding, biotinylated peptide. inhibition, % at 33 µM. actives 0.6% (n = 430,000); in the data active means inhibition mostly above about 37%, no sharp cut-off; inactive means mostly below about 20%
ugtP null kill: compounds lethal to S. aureus RN4220 ugtP deletion mutant. AID 1259309. actives 0.54% (n = 330,000). growth inhibition, % (no concentration beside the values). OD600 growth, 16 h; in the data active means growth inhibition above about 68%
RN4220 kill: kills Staphylococcus aureus RN4220 | S. aureus RN4220 growth, OD600, 16 h | inhibition, % (no concentration beside the values) | actives 0.33% (n = 330,000) | AID 1259311; in the data active means inhibition above about 85%
A number is an active result. Sampled rows, rich in hits. Any-hit rate of the full collection: about 1%.

Clc1ccc2ccc3cccnc3c2n1 was read as SSB-PriA inh inactive, ugtP null kill inactive and RN4220 kill inactive.
Screening O=[N+]([O-])c1cc(F)c(N2CCc3ccccc3C2)cc1N1CCCCCC1 returned SSB-PriA inh 65.
Cc1cc(N2C(=O)C(O)=C(C(=O)c3cc4ccccc4o3)C2c2cccc(Br)c2)no1 (stereo not drawn) was read as SSB-PriA inh inactive, ugtP null kill 100 and RN4220 kill 100.
O=C(NC1CCCCC1)c1sc(=S)n2c1[nH]c(=O)c1ccccc12 was read as SSB-PriA inh inactive, ugtP null kill 99.8 and RN4220 kill 99.9.
Cc1sc2ncnc(SCC(=O)Nc3c(C)n(C)n(-c4ccccc4)c3=O)c2c1C was read as SSB-PriA inh 84.
For CCOC(=O)C1(Cc2ccccc2C)CCCN(C(=O)c2ccoc2)C1 (stereo not drawn) the results were SSB-PriA inh 41.5, ugtP null kill inactive and RN4220 kill inactive.
For O=C(NCC1CCCO1)c1sc(=S)n2c1[nH]c(=O)c1ccc(C(=O)N3CCCCC3)cc12 (stereo not drawn) the results were SSB-PriA inh inactive, ugtP null kill inactive and RN4220 kill inactive.
For O=c1[nH]nc(-c2ccc([N+](=O)[O-])o2)c(=O)[nH]1 the results were SSB-PriA inh inactive, ugtP null kill inactive and RN4220 kill inactive.
CCOC(=O)C1C(=O)C=C(c2cccc(F)c2)CC1c1cc(OC)ccc1OC (stereo not drawn) was read as SSB-PriA inh inactive.
`CCC(=O)NC(=S)Nc1ccc(NC(=O)c2ccco2)cc1` gave SSB-PriA inh inactive, ugtP null kill inactive and RN4220 kill inactive.
CCOc1ccc(NC(=O)C(=O)NC2CCCCCC2)cc1 was read as SSB-PriA inh inactive.
O=C1NC(=S)S/C1=C/c1ccc(N2CCOCC2)o1 was read as SSB-PriA inh inactive, ugtP null kill inactive and RN4220 kill inactive.
For O=C(Nc1nc2c(cc3c4c(cccc42)CC3)s1)C1CCCCC1 the results were SSB-PriA inh inactive.
`O=C1NN(c2cccc(Br)c2)C(=O)/C1=C/c1ccc(-c2cc([N+](=O)[O-])ccc2O)o1` gave SSB-PriA inh inactive, ugtP null kill inactive and RN4220 kill inactive.
`Cc1csc(NC(=O)CN2CCN(Cc3nc(-c4cccs4)cs3)CC2)n1` gave SSB-PriA inh inactive.
Screening COc1ccc(C(=O)c2c(C(F)(F)F)oc3c2C(=O)c2ccccc2C3=O)cc1 returned SSB-PriA inh inactive, ugtP null kill inactive and RN4220 kill 94.
`Cc1cc(C(=O)N2CC(S(=O)(=O)c3ccc(F)cc3)C2)c(C)o1` gave SSB-PriA inh inactive.
For CCOC(=O)C1(Cc2ccccc2C)CCCN(C(=O)c2ccnn2C)C1 (stereo not drawn) the results were SSB-PriA inh inactive, ugtP null kill inactive and RN4220 kill inactive.
For CN(C)c1ccc(NS(=O)(=O)c2cc(Cl)ccc2Cl)cc1 the results were SSB-PriA inh inactive, ugtP null kill inactive and RN4220 kill inactive.
`O=C(Nc1ccccc1)C1(c2cccs2)CCCC1` gave SSB-PriA inh inactive.
For CC(C)CS(=O)(=O)C1CN(C(=O)c2cc(-c3ccccc3)n[nH]2)C1 the results were SSB-PriA inh inactive.
Cc1cccc(Cn2cc(/C=C/[N+](=O)[O-])c3ccccc32)c1 was read as SSB-PriA inh inactive, ugtP null kill inactive and RN4220 kill inactive.
`Cc1sc2nc(SCC(=O)Nc3c(C)n(C)n(-c4ccccc4)c3=O)n(C)c(=O)c2c1C` gave SSB-PriA inh inactive, ugtP null kill inactive and RN4220 kill inactive.
Screening CC(C)c1ccc(NC(=O)Cn2ccn(-c3cccc(F)c3)c(=O)c2=O)cc1 returned SSB-PriA inh inactive.
Cc1ccccc1C(=O)Nc1ccc(-c2ccc3nnc(-c4ccccn4)n3n2)cc1 was read as SSB-PriA inh 70.0.
For CC[C@@H](C)[C@H](NC(=O)Cc1c(C)c2cc3c(C)coc3c(C)c2oc1=O)C(=O)O the results were SSB-PriA inh inactive, ugtP null kill inactive and RN4220 kill inactive.
S=C(Nc1ccc(Cl)cc1)c1nc2ccccc2s1 was read as SSB-PriA inh inactive, ugtP null kill inactive and RN4220 kill inactive.
Screening O=[N+]([O-])c1ccc2[nH]cc(S(=O)(=O)N3CCN(c4cccc(Cl)c4)CC3)c2c1 returned SSB-PriA inh inactive, ugtP null kill 90.3 and RN4220 kill 99.5.
Screening O=C(Nc1ccc(Cl)cc1)/C(=C/c1cccc(O)c1)c1nc2ccccc2s1 returned SSB-PriA inh inactive, ugtP null kill 89.2 and RN4220 kill inactive.
`O=C(Nc1ccccc1-c1nc2ccccc2s1)c1nc2ccccc2s1` gave SSB-PriA inh inactive.
For O=C(Cc1ccccc1)Nc1ccc(-c2ccc3nnc(-c4ccccn4)n3n2)cc1 the results were SSB-PriA inh 95.0.
CN(Cc1ccccc1)c1oc(COc2ccc(F)cc2)nc1C#N was read as SSB-PriA inh 63.6.
N#C/C(=C\c1ccc([N+](=O)[O-])o1)c1nc(C2CC2)cs1 was read as SSB-PriA inh inactive.
Screening CC(=O)c1c(C)nn(CC(=O)O)c1C returned SSB-PriA inh inactive.
COc1cccc(-c2coc3c(C)c4oc(=O)c(CC(=O)O)c(C)c4cc23)c1 was read as SSB-PriA inh inactive, ugtP null kill 98.7 and RN4220 kill 95.1.
`NC(=O)c1oc2ccccc2c1NC(=O)c1ccc(C(F)(F)F)cc1` gave SSB-PriA inh inactive.
`Cn1nc(CN(Cc2ccco2)C(=O)c2cccc(C(F)(F)F)c2)cc1C1CC1` gave SSB-PriA inh inactive.
`C=CCNc1nc(C(=O)OCC(=O)c2cccc(Br)c2)cs1` gave SSB-PriA inh inactive, ugtP null kill inactive and RN4220 kill inactive.
`O=C(c1c[nH]c2ccccc12)N1CCC(CSCc2ccco2)CC1` gave SSB-PriA inh 35.
O=C(N1CCN=C1SCc1cccc([N+](=O)[O-])c1)C12CC3CC(CC(C3)C1)C2 was read as SSB-PriA inh inactive.
Screening COc1ccccc1C(=O)N(CCc1cccs1)C1CC1 returned SSB-PriA inh inactive.
For CC(C)C1O/C(=N/C(=O)Nc2ccc(Cl)c(Cl)c2)NC1=O (stereo not drawn) the results were ugtP null kill 99.9 and RN4220 kill 100.0.
For Cc1c(CCOC(=O)CC23CC4CC(CC(C4)C2)C3)sc[n+]1CC(=O)c1ccccc1 the results were SSB-PriA inh inactive, ugtP null kill inactive and RN4220 kill inactive.
For NC(=O)C1CCN(c2c([N+](=O)[O-])cc(C(F)(F)F)cc2[N+](=O)[O-])CC1 the results were SSB-PriA inh inactive, ugtP null kill inactive and RN4220 kill inactive.
Screening Cc1ccc(NC(=O)C(=O)N2CCC(Cc3ccccc3)CC2)c([N+](=O)[O-])c1 returned SSB-PriA inh 39.0.
For O=C(CSc1ccc(-n2cccn2)nn1)c1ccccc1 the results were SSB-PriA inh inactive.
`COC(=O)c1ccc(C2C(C(=O)c3cc4ccccc4o3)=C(O)C(=O)N2c2cc(C)on2)cc1` (stereo not drawn) gave SSB-PriA inh inactive.
`FC(F)(F)c1ccccc1C=NN1CCN(Cc2ccccc2)CC1` gave SSB-PriA inh inactive, ugtP null kill 92.5 and RN4220 kill inactive.
CCS(=O)(=O)c1ccc(C(=O)Nc2sc(C(=O)OC)c(C)c2C#N)cc1 was read as SSB-PriA inh inactive.
Screening O=C(c1cc(-c2ccc(F)cc2)n[nH]1)N1CC(S(=O)(=O)Cc2ccco2)C1 returned SSB-PriA inh inactive.
Brc1ccc2nc(NCCN3CCOCC3)sc2c1 was read as SSB-PriA inh inactive.
`O=C(Nc1nnc(-c2ccccn2)o1)c1cc(Cl)cc(Cl)c1` gave SSB-PriA inh inactive.
Screening CC(C)CC(=O)NC(=S)Nc1ccc(NC(=O)c2ccco2)cc1 returned SSB-PriA inh inactive, ugtP null kill 89 and RN4220 kill inactive.

Assay outcomes from PubChem.
